FMDV FLuc: FMDV antiviral activity by firefly signal; hit rate 0.23% among 120,000; FMDV antiviral cell assay, firefly luciferase signal; Potency, µM (highest dose often 57.5 µM), actives largely listed as inhibitors; note: nearly all actives have a fitted effect of over 60% in size
FMDV Renilla: FMDV antiviral activity by Renilla signal; FMDV replicon cells, Renilla luciferase signal; Potency, µM (titrated, usually from 57.5 µM), usual class: inhibitors; AID 1745857; hit rate 0.32% among 120,000; note: nearly all actives have a fitted effect of over 55% in size
Hits are given with their value; ! = a repeat was not active; [ ] = dose if it differs, or a comment. Sampled rows, rich in hits. Any-hit rate of the full collection: about 0.4%. Calls come from the whole dose curve.

Screening COc1ccc(-c2cc(C(F)(F)F)nc(NCc3ccccc3)n2)cc1 returned FMDV FLuc inconclusive and FMDV Renilla 4µM.
O=C(NCC(c1ccccc1)c1ccccc1)c1nn(-c2ccccc2Cl)nc1CO was read as FMDV FLuc inconclusive and FMDV Renilla 28µM!.
For NC(=O)C1CCN(C(=O)c2cc(-c3ccc(-c4ccccc4)cc3)nc3ccccc23)CC1 the results were FMDV FLuc inactive and FMDV Renilla inactive.
For C=CCNc1nc2c(c(=O)n(C)c(=O)n2C)n1CC the results were FMDV FLuc inactive and FMDV Renilla inactive.
Cc1cccc(C)c1NC(=O)c1ccc2ncsc2c1 was read as FMDV FLuc 22µM and FMDV Renilla inactive.
CCOc1ccc(C(=O)Nc2scc(-c3ccc(F)cc3)c2C(=O)OC)cc1 was read as FMDV FLuc inactive and FMDV Renilla inactive.
For COc1cc(OC)c(NC(=O)NCc2ccc3c(c2)CCN3C(C)=O)cc1Cl the results were FMDV FLuc inactive and FMDV Renilla inactive.
Screening O=Cc1ccc(OCc2ccc(I)cc2)c(Cl)c1 returned FMDV FLuc inactive and FMDV Renilla inactive.
CC1CCCN(CCNC2CCCC2)C1 (configuration not stated) was read as FMDV FLuc inactive and FMDV Renilla inactive.
For COc1cc(CC(=O)NCc2cccc(C(F)(F)F)c2)cc(OC)c1OC the results were FMDV FLuc inactive and FMDV Renilla inactive.
`COc1ccc(F)cc1C(=O)/C=C/c1ccc(C#N)cc1` gave FMDV FLuc inactive and FMDV Renilla inactive.
For Cc1cc2ccccc2n1-c1ccc(C(=O)N2CCC(C(=O)NCc3ccc(Cl)cc3)CC2)s1 the results were FMDV FLuc 25µM and FMDV Renilla inconclusive.
For O=C(NCCc1ccccc1)Nc1ccc2nc(NS(=O)(=O)c3ccccc3)sc2c1 the results were FMDV FLuc inactive and FMDV Renilla inactive.
`CC(OC(=O)c1ccc2c(c1)NC(=O)CS2)C(=O)c1ccccc1` (configuration not stated) gave FMDV FLuc inactive and FMDV Renilla inactive.
Screening Cc1cccc(Cn2c(NCCO)nc3c2c(=O)n(C)c(=O)n3C)c1 returned FMDV FLuc inconclusive and FMDV Renilla 11.2µM.
`COc1ccc(NC(=O)c2ccc(NC(=O)N3CCSc4ncccc43)cc2)cc1` gave FMDV FLuc inactive and FMDV Renilla inactive.
Screening Cc1cc(=O)oc2cc(OCC(=O)NCCN(C)C)c(Cl)cc12 returned FMDV FLuc inactive and FMDV Renilla inactive.
Cn1c(=O)c2c(ncn2Cc2nc(-c3cccc(Cl)c3)no2)n(C)c1=O was read as FMDV FLuc inactive and FMDV Renilla inactive.
`CCOC(=O)N1CCc2c(sc(NCc3ccc(OCC)cc3)c2C(=O)Nc2ccc(OC)cc2OC)C1` gave FMDV FLuc 25µM and FMDV Renilla inactive.
For O=C(O)c1cccc(-c2noc(-c3ccccc3F)n2)c1 the results were FMDV FLuc 2.5µM and FMDV Renilla inactive.
`C[N+]1(CCCCCCCCCCCCCO)CCCC1` gave FMDV FLuc inconclusive and FMDV Renilla 20µM.
COc1ccc(-c2cnnn2-c2ccc(NC(=O)c3ccc(S(=O)(=O)N(C)C)cc3)cc2)cc1 was read as FMDV FLuc inconclusive and FMDV Renilla 6.31µM.
For Brc1ccc(OCc2ccccc2)c(CNCC2CCNCC2)c1 the results were FMDV FLuc inactive and FMDV Renilla inactive.
Cn1c(=O)c2c(nc(NCCc3ccccc3)n2Cc2cccc(Br)c2)n(C)c1=O was read as FMDV FLuc inactive and FMDV Renilla inactive.
Screening CCCNC(=O)C(C)NC(=O)c1cc(=O)[nH]c2ccccc12 (configuration not stated) returned FMDV FLuc inactive and FMDV Renilla inactive.
Screening CCC(C)NS(=O)(=O)c1ccc(N2C(=O)CCS2(=O)=O)cc1C (configuration not stated) returned FMDV FLuc inactive and FMDV Renilla inactive.
`CCc1ccc(-c2nnn(CC(=O)N3CCCC3c3ccc4c(c3)OCCO4)n2)cc1` (configuration not stated) gave FMDV FLuc inactive and FMDV Renilla inactive.
Cc1cccc(COc2ccc(/C=C(\C#N)c3nc4ccccc4[nH]3)cc2)c1 was read as FMDV FLuc inactive and FMDV Renilla inconclusive.
For Cc1cc2nc(CSc3nc4ccc(NC(=O)c5ccccc5)cc4s3)cc(=O)n2o1 the results were FMDV FLuc inactive and FMDV Renilla inactive.
`CC(C)c1cnc2c(c1SCC(=O)O)c(=O)n(C)c(=O)n2C` gave FMDV FLuc inactive and FMDV Renilla inactive.
`O=C(Nc1nc(-c2ccc(Br)s2)cs1)C1CC1` gave FMDV FLuc inactive and FMDV Renilla inactive.
`CNC(C(=O)OC)c1ccc(Cl)c(Cl)c1` (configuration not stated) gave FMDV FLuc inactive and FMDV Renilla inactive.
Screening Cc1ccc2[nH]c(C)c(/C=C/c3cc[n+](C)cc3)c2c1 returned FMDV FLuc 13µM and FMDV Renilla 11µM.
Screening COc1ccc(CNC(=O)C(C)OC(=O)c2ccc3c(c2)NC(=O)CS3)cc1OC (configuration not stated) returned FMDV FLuc 25µM and FMDV Renilla inconclusive.

Compound activity deposited in PubChem BioAssay by National Center for Advancing Translational Sciences (NCATS).
